Screens as filed in PubChem.
Sampled rows, rich in hits. Any-hit rate of the full collection: about 1.4%.
APOBEC3G inh: APOBEC3G DNA deaminase inhibitors, primary screen, biochemical, fluorescence, single-stranded DNA substrate, uHTS. recombinant A3G, ssDNA deamination FAM/TAMRA fluorescence. 0.28% of 330,000 active. inhibition, % at 20 µM;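 active = inhibition of at least 40% at 20 µM, with no more than 30% in the related APOBEC3A deaminase screen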;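 note: plate controls were DMSO wells with A3G for no effect and wells lacking A3G enzyme for full effect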
Target sequence (Q9HC16 whole entry, looked up): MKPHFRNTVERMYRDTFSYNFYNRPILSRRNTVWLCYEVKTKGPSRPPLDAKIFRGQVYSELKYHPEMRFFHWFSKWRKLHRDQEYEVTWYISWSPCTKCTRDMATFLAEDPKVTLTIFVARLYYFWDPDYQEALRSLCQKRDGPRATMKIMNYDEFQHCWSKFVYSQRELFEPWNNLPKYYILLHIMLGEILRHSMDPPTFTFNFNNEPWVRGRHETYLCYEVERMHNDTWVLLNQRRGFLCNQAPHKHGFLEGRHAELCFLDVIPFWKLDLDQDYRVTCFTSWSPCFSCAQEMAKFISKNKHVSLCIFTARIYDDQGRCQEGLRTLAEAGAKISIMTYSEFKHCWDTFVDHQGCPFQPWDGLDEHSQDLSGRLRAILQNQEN
A3A deaminase: APOBEC3A ssDNA deaminase inhibitors, primary screen, selectivity assay for APOBEC3G inhibitor project, biochemical, FAM/TAMRA oligo cleavage fluorescence; recombinant A3A, FAM/TAMRA ssDNA deamination fluorescence; inhibition, % at 20 µM; 0.41% of 330,000 active;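 active = at least 40% inhibition at 20 µM here, with at most 30% in a related deaminase screen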;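 note: plate controls were A3A with DMSO for no effect and wells lacking A3A enzyme for full effect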
VLA-4 inh: inhibition in human VLA-4 binding assay, primary screen, VLA-4 allosteric modulator project, MLPCN library, flow cytometry, VLA-4 expressing cells; inhibition, % (about 7 µM as worked out from the volumes in the protocol); ligand binding flow cytometry; 0.2% of 330,000 active; in the data active = inhibition above about 50%
GRK2 aptamer HTS: compounds blocking aptamer binding on GRK2 – biochemical, human GRK2, bead flow cytometry, HTS, primary screen; Beta-adrenergic receptor kinase 1 (Homo sapiens), P25098; FAM-aptamer displacement from GRK2; inhibition of aptamer binding, % at 10 µM; 0.59% of 330,000 active; AID 488847, 2010;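 active = inhibition of aptamer binding above 40%, roughly 3 SD of noise, on plates passing a quality check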;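 note: median bead fluorescence of bound FAM aptamer so fluorescent compounds give negative values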
APOBEC3G confirm: APOBEC3G deaminase inhibitor retest, confirmation, biochemical, fluorescence, single-stranded DNA substrate, single concentration. AID 493152, 2011. recombinant A3G ssDNA deaminase, UDG/FAM-TAMRA fluorescence. inhibition, % at 20 µM. 72% of 890 active. shares compounds with APOBEC3G inh;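 active = inhibition reaching a set limit in any replicate at 20 µM, the limit being 80% of the first screen's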
UDG A3G counter: E. coli UDG inhibitors, confirmation, counter-screen for APOBEC3G inhibitor project, biochemical, single concentration, fluorescence, FAM/TAMRA oligo. shares compounds with APOBEC3G inh. UDG counterscreen. inhibition, % at 20 µM. 710 tested, under 10 active. AID 504715, 2011;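 active = compounds giving 40% or more inhibition at 20 µM in any one of the three replicates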;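 note: plate controls were DMSO wells with UDG and oligo for no effect and DMSO wells lacking both for full effect; inhibitors lower the FAM signal released by uracil excision and alkaline cleavage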
Target sequence (P12295 whole entry, looked up): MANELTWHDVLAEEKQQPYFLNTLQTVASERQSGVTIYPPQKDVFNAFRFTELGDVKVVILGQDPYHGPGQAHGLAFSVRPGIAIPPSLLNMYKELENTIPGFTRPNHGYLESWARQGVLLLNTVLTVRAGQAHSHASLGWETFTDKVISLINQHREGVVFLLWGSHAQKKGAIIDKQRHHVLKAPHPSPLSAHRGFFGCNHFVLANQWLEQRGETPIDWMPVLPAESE
The depositor's hits bear a star; . = no result given.

SMILES	APOBEC3G inh	A3A deaminase	VLA-4 inh	GRK2 aptamer HTS	APOBEC3G confirm	UDG A3G counter
CCSc1n[nH]c(=S)s1	52.2*	-6.0	3.4	2.0	59.2*	0.4
O=C(CCc1ccccc1)NCc1ccccc1	2.2	0.3	7.7	0.0	.	.
CCCN(CCC)C(=O)C(CCC(=O)O)NC(=O)c1ccccc1 (stereo not drawn)	2.7	2.6	2.4	1.0	.	.
CCSS(=O)(=O)c1cccc2cccnc12	68.0*	-1.6	-9.1	0.0	66.0*	-0.5
O=C1NCCN(Cc2ccc(F)cc2)C1CC(=O)N1CC=C(c2ccccc2)CC1 (stereo not drawn)	-0.4	1.9	-6.1	3.0	.	.
CCCCn1c(-c2nn(C)c(C)c2Cl)n[nH]c1=S	40.5*	-4.3	-4.4	0.0	77.7*	-4.7
O=C(c1c[nH]c2ccccc12)N1CCOCC1	-3.2	-4.1	-2.7	0.0	.	.
S=c1[nH]nc(COc2ccccc2)n1/N=C/c1ccncc1	62.4*	-6.7	1.1	1.0	82.1*	-1.7
S=C(Nc1ccccc1)Nc1nc2ccccc2n1CCOc1ccc(Br)cc1	-9.3	-3.1	21.7	3.0	.	.
CC1=C(C(=O)Nc2ccccc2F)C(c2cccs2)C2=C(CCCC2=O)N1 (stereo not drawn)	-7.5	0.5	1.9	2.0	.	.
O=C(O)CC(Sc1n[nH]c(=S)s1)C(=O)O (stereo not drawn)	43.8*	0.7	0.3	4.0	60.0*	2.7
C=CCn1c(N)c(C(=O)NCCC2=CCCCC2)sc1=S	47.2*	1.8	18.4	1.0	8.0	.
O=C(Cc1ncon1)Nc1ccc(F)c(F)c1F	66.2*	0.0	-19.2	0.0	4.5	.
O=c1c2ccccc2sn1-c1cc(S(=O)(=O)N2CCOCC2)ccc1N1CCOCC1	77.2*	0.3	11.5	0.0	76.8*	1.9
CCN1CCN(Cc2ccc(NC(=O)c3ccc(C)c(NC(=O)C(=O)c4c[nH]c5ccccc45)c3)cc2C(F)(F)F)CC1	-12.1	14.7	15.7	0.0	.	.
Nc1ccc(-c2nc3ccc(N)cc3[nH]2)cc1	-4.9	3.4	28.6	0.0	.	.
COc1cc(/C=N/n2c(COc3ccccc3)n[nH]c2=S)cc(Br)c1O	46.3*	1.4	-6.9	0.0	70.4*	-2.3
Cc1c(Cc2ccc3c(c2)OCO3)sc(NC(=O)C2CC2)c1C(N)=O	48.4*	0.3	-0.8	14.0	30.6	.
O=C(NC12CC3CC(CC(C3)C1)C2)C1CCCN1C(=O)Nc1ccccc1 (stereo not drawn)	-7.6	-4.0	0.0	1.0	.	.
O=C(NN=C1c2ccccc2-c2ccccc21)c1ccccc1	-1.4	5.2	-0.4	0.0	.	.
C=CCn1cc(C(=O)N2CCN(C)CC2)c(=O)c2cc(S(=O)(=O)N3CCCC3)ccc21	-9.0	-5.1	10.2	0.0	.	.
O=C(/C=C/c1ccc(OC(F)F)cc1)OCC(=O)N1CCc2ccccc21	-2.3	32.5	-0.7	2.0	.	.
CCN1CCN(C(=S)c2ccc(Cl)cc2)CC1	68.4*	-0.8	26.1	0.0	75.2*	-2.5
CCN(CC(=O)Nc1ccc2c(c1)OCCO2)C(=O)COc1ccc(C)cc1	-6.6	-4.9	5.4	0.0	.	.
Cc1cccc(N2C(=O)C3CCCN3C2=S)c1 (stereo not drawn)	-6.3	-4.7	33.1	3.0	.	.
SMILES	APOBEC3G inh	A3A deaminase	VLA-4 inh	GRK2 aptamer HTS	APOBEC3G confirm	UDG A3G counter
Cc1nnc(SCC(=O)NCc2ccco2)[nH]c1=O	3.1	31.1	-16.2	5.0	.	.
Cc1c(NC(=O)Nc2ccccc2)c(=O)n(-c2ccccc2)n1C	.	.	-20.9	0.0	.	.
O=C(OCCN1C(=O)c2ccccc2C1=O)c1cc(=O)[nH]c2ccccc12	-4.2	-1.8	12.7	3.0	.	.
CCOC(=O)c1ccc(N=c2ssnc2Cl)cc1	65.6*	4.7	.	.	78.6*	0.2
COc1ccc2c(c1)C1(Nc3ccccc3-c3nc4ccccc4n31)C(=O)N2 (stereo not drawn)	-2.8	0.7	-0.5	0.0	.	.
COc1cc(/C=N/n2c(-c3ccccc3)n[nH]c2=S)ccc1O	32.0	-3.9	5.8	1.0	.	.
O=C1CC(N2CCCCCC2)C(=O)N1c1ccc(F)cc1 (stereo not drawn)	-8.7	-6.1	14.4	5.0	.	.
S=c1[nH]nc(-c2cccnc2)n1/N=C/c1cccs1	40.6*	-9.6	9.5	0.0	80.8*	-5.2
C=C(C)C(=O)Nc1cccc(C2=NOC3(C2)C[C@@H](C(N)=O)N(C(=O)C2(C)CC2)C3)c1 (stereo partly drawn)	88.7*	21.4	-16.7	91.0*	93.8*	.
S=c1[nH]nc(-c2cccnc2)n1/N=C/C=C/c1ccccc1	41.7*	-5.1	4.5	0.0	75.4*	-2.1
CCCOC(=O)C(C)Sc1n[nH]c(=O)[nH]c1=O (stereo not drawn)	-3.0	0.4	-43.9	3.0	.	.
CCCCCCCC(=O)NNC(=O)c1ccc([N+](=O)[O-])cc1	-5.4	3.1	10.8	4.0	.	.
CC(=O)NCc1nnc2c3ccccc3c(-c3ccccc3)nn12	1.6	1.3	-3.8	0.0	.	.
COC(=O)c1ccccc1NC(=O)c1sc(=S)n(C)c1N	40.1*	-0.7	-16.3	1.0	41.3*	4.1
COc1ccc(C(=O)Nc2cccc(-c3ccc(N4CCOCC4)nn3)c2)cc1OC	-9.8	-4.8	10.3	5.0	.	.
CC(C)Oc1cccc(C(=O)Nc2ccc(Br)cc2F)c1	-3.4	2.2	-5.7	4.0	.	.
COc1ccc(OCc2nnc(SCC(=O)N(C)Cc3ccccc3)n2N)cc1	47.2*	3.1	0.5	2.0	41.5*	-3.8
COC(=O)CC1COc2ccccc2N1C(=O)c1ccc(C(C)(C)C)cc1 (stereo not drawn)	-5.8	-2.1	6.5	0.0	.	.
COC(=O)c1ccc(CSc2n[nH]c(=S)s2)o1	49.9*	0.3	2.9	0.0	59.2*	2.6
Fc1cccc(Cl)c1/C=N/n1c(-c2cccnc2)n[nH]c1=S	46.1*	-3.2	4.9	5.0	75.8*	-4.7
OCCCNc1nc(-c2ccccc2)c2cc(Br)ccc2n1	6.4	-3.5	0.9	0.0	.	.
N#Cc1ccc(N=c2ssnc2Cl)cc1	73.1*	-2.1	-5.2	0.0	91.5*	-3.2
S=c1[nH]nc(COc2ccccc2)n1/N=C/c1ccccn1	54.9*	-3.9	1.9	2.0	85.9*	0.6
